Columns and labels:
Assay in all cases: PBM binding z-score (relative to random genomic background probes); higher = stronger binding; sequences stand for … in GC…GCGATTGACAGCGTAGAATGAAGG
[1] = system: FXR:RXRa (NR concentration 270 nM, RXRa partner concentration 90 nM)
In short: (§1)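 Scanned fluorescence from custom Agilent 4×180K protein-binding microarrays was regression-normalized. Binding z-scores use random background probes as reference. Ligand-free nuclear receptor dimers were incubated on the arrays for 1 h and detected with antibodies against each partner (one per run).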

[2] = system: LXRa:RXRa (NR concentration 270 nM, RXRa partner concentration 90 nM)
In short: as §1

[3] = system: LXRa homodimer (NR concentration 270 nM)
In short: as §1

[4] = system: LXRb:RXRa (NR concentration 270 nM, RXRa partner concentration 90 nM)
In short: as §1

[5] = system: LXRb homodimer (NR concentration 270 nM)
In short: as §1

[6] = system: PPARa:RXRa (NR concentration 270 nM, RXRa partner concentration 90 nM)
In short: as §1

[7] = system: PPARg:RXRa (NR concentration 180 nM, RXRa partner concentration 90 nM)
In short: as §1

[8] = system: PPARg:RXRa 270nM:90nM, anti-RXR (NR concentration 270 nM, RXRa partner concentration 90 nM)
In short: as §1

[9] = system: PPARg:RXRa 30nM:10nM, anti-RXR (NR concentration 30 nM, RXRa partner concentration 10 nM)
In short: as §1

[10] = system: PPARg:RXRa 90nM:30nM, anti-RXR (NR concentration 90 nM, RXRa partner concentration 30 nM)
In short: as §1

Row | Sequence | PBM binding z-score [1] | PBM binding z-score [2] | PBM binding z-score [3] | PBM binding z-score [4] | PBM binding z-score [5] | PBM binding z-score [6] | PBM binding z-score [7] | PBM binding z-score [8] | PBM binding z-score [9] | PBM binding z-score [10]
1 | CCTCCTGGGCCAAGGTCATTGATCAGTCAAAGCA | 2.96 | 2.89 | 1.06 | 2.86 | -0.68 | 3.57 | 1.39 | 2.83 | 0.457 | 1.75
2 | CCTACTGGGCCACGAACGGTCATTGATTCAGTGA | 0.0231 | 1.38 | 0.691 | -0.0702 | -0.838 | 0.858 | 1.47 | 1.36 | -0.262 | 0.515
3 | TCTGCTAGGTCAACGATGGTCTGCTAATCTGCTA | 2.95 | 2.1 | -0.371 | 1.35 | 0.041 | 2.92 | 1.92 | 2.64 | 1.66 | 2.11
4 | GCATATAGGAAATACAAGGTGAAAGTCCGATTGT | -0.0334 | -0.148 | -0.095 | 0.0762 | -0.434 | 0.727 | 0.752 | 0.734 | -0.0341 | 0.81
5 | CTCGAAAGGTCGGTTGAGGTGGGTATACGGATAA | 2.11 | 1.35 | 0.0862 | 1.31 | 0.332 | 2.36 | 0.284 | 0.726 | 0.0658 | 0.243
6 | ATCTCTAGGTAAAGTTGAGTGAAAGATCGATAGA | 0.674 | 0.644 | -0.0419 | 0.163 | 0.646 | 0.992 | 1.37 | 2.56 | 1.23 | 2.07
7 | CGTCCAAGGTCAAAGCTAGGTCAGTGAAAGCATT | 7.24 | 5.98 | 2.25 | 4.54 | 1.44 | 5.65 | 4.63 | 5.54 | 1.86 | 4.09
8 | CGAACTAGGTCTTTGACAGGACAGTGAATAGTAA | -0.13 | 0.047 | -0.136 | -0.238 | -0.525 | 0.769 | 0.674 | 0.585 | 0.162 | 0.43
9 | TCGAGTAGGTTACCAATGGGGAATTCAGCTTTCT | 0.0745 | 0.417 | -0.56 | 0.355 | -0.737 | 0.977 | 0.304 | 1.2 | 0.963 | 1.18
10 | CCTACTGGGCCCAAGGTCATTGATTCCAATGCTC | 2.45 | 2.46 | 1.44 | 2.53 | 0.0311 | 3.65 | 6.53 | 6.93 | 5.33 | 6.47
11 | CCTATTAGTTGACCATAAGAGCAACCGAAGCTCG | 0.554 | 0.617 | 1 | 0.594 | 1.16 | 0.283 | 0.521 | 0.101 | 0.292 | -0.0122
12 | TCTTGTAGATCAACAGGAGGTTTAGAAAGATCGA | -0.117 | -0.19 | -0.342 | 0.0269 | -0.559 | 0.152 | -0.195 | 0.953 | 2.59 | 1.93
13 | CCTACAGGGCCAAAAAGGTCATTGATGCCGATAA | 4.22 | 4.32 | 2.83 | 4.2 | 0.284 | 4.61 | 1.51 | 2.74 | 0.52 | 1.49
14 | TCTTGTAGATCAAGAGGAGGTTAAGAAAGATCGA | 0.338 | 0.95 | -0.0702 | 0.725 | -0.517 | 1.22 | -0.0325 | 1.24 | 2.38 | 1.6
15 | GTACCAAGGTGAATAGGTCGTTGTTGAGTAGGCG | 0.827 | 0.686 | -0.152 | 0.303 | -0.821 | 2.07 | 1.18 | 1.21 | 0.0125 | 0.678
16 | TCTTGGAGATCAAAGGTTAAGAAAGCCGAAGCCT | 2.17 | 2.17 | -0.196 | 2.2 | -0.93 | 4.34 | 5.56 | 6.62 | 5.5 | 7
17 | TCTTGTAGATCAATAGAGGTTAAGCAAGTGCGCT | 0.958 | 2.62 | 0.281 | 1.34 | -0.1 | 2.08 | 0.0342 | 1.71 | 2.75 | 2.4
18 | TCTAGTTGGTGAAAGGTCACACACTCGAAATGCG | 5.7 | 5.73 | 3.63 | 5.31 | 1.6 | 6.32 | 10.8 | 9.75 | 9.91 | 11.4
19 | ATATGTTGGTTAGCTGGGGTCATTCAGACTAGGC | 3.89 | 4.15 | 2.39 | 4.32 | 1.69 | 4.26 | 1.3 | 2.46 | 0.784 | 1.8
20 | TAGAGTAGGTTACCAATGGGGCATTCAGCTTTCT | 0.195 | 1.62 | 0.13 | 1.22 | 1.02 | 1.68 | 1.3 | 1.96 | 1.16 | 1.72
21 | CTACCAAGGTGAACAAGGTCGGTGATTACTATTC | 0.778 | 0.251 | -0.361 | 0.578 | -0.54 | 1.69 | 0.819 | 0.753 | -0.269 | 0.288
22 | ACTAGCAGGCCAAGTTTGGGTTACTCAAACAAAG | -0.336 | -0.429 | -0.394 | -0.296 | -0.552 | -0.051 | -0.32 | -0.325 | -0.354 | -0.657
23 | GTAGACAGGTGAAACGCAGGTAACTCAGGGTGGC | 0.081 | 0.114 | -0.34 | -0.0403 | -0.733 | 0.941 | 0.744 | 0.425 | -0.305 | 0.121
